Results with a measured potency or affinity are listed apart. Results filed as inconclusive are left out. Activity calls are given as the source filed them.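 Rule for the calls: active = a valid curve of falling signal whose half-effect concentration is at most ten times the top tested dose; inconclusive = flat curve at 30 to 70% inhibition, or poor fit; inactive = signal rise, flat within 30%, or potency beyond limit.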
target: Scavenger receptor class B member 1 (Mus musculus) (UniProt Q61009); experiment: mouse SR-BI DiI-HDL uptake blockers – ldlA[mSR-BI] cells, fluorescence, cherry pick, dose response (AID 493194); conditions: CHO ldlA[mSR-BI] DiI-HDL uptake fluorescence, 3 h; series mostly up to 35 µM;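 note: CHO cells lacking LDL receptor and overexpressing mouse SR-BI; cellular uptake of fluorescently labeled HDL measured as cell fluorescence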
Sequence (Q61009 whole entry, looked up): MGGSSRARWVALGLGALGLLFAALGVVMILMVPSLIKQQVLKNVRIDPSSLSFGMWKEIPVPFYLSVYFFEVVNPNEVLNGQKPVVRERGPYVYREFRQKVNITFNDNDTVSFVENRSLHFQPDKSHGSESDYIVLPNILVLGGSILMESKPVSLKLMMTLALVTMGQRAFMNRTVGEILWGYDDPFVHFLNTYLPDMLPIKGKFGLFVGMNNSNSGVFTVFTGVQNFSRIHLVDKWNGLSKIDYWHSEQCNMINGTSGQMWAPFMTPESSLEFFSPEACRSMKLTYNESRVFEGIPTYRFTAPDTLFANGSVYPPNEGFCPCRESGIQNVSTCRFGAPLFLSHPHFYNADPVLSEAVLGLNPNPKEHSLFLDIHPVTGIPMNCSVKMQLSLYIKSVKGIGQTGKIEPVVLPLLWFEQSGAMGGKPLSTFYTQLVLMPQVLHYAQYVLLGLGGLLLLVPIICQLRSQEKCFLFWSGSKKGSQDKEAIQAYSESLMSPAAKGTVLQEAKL

outcome, inactive:
Cc1sc(NC(=O)Cc2ccc3c(c2)OCO3)nc1-c1ccc2c(c1)CCN2C(=O)c1cccc(F)c1
O=C(/C=C/c1ccco1)Nc1cccc(NC(=O)/C=C/c2ccco2)n1
CC1Cc2ccccc2N1C(=O)Cn1nnc(-c2ccccc2NC(=O)C2CCC2)n1 (stereo not drawn)
COc1ccc(COC(=O)c2ccc(Br)c(S(=O)(=O)N3CCOCC3)c2)cc1F
CCC(C)(C)NC(=O)C(c1ccc(C)cc1)N(Cc1cccs1)C(=O)c1ccc2c(c1)OCCO2 (stereo not drawn)
CN(C(=O)COC(=O)c1c2c(nc3ccccc13)/C(=C/c1cccc([N+](=O)[O-])c1)CCC2)C1CCS(=O)(=O)C1 (stereo not drawn)
CNc1cnn(-c2ccc(C)cc2)c(=O)c1Sc1ccc(C)cc1
Cc1cc2oc(=O)cc(-c3ccccc3)c2c(C)c1-c1ccc(C(F)(F)F)cc1
COC(=O)C1=CN(c2ccc(F)c(F)c2)C=C(C(=O)OC)C1c1ccc([N+](=O)[O-])cc1
COCCN(C(=O)COC(=O)c1ccccc1Nc1ccccc1)c1c(N)n(Cc2ccccc2)c(=O)[nH]c1=O
CC(=O)Nc1c(I)c(C(=O)N[C@H]2C(O)O[C@H](CO)[C@@H](O)[C@@H]2O)c(I)c(N(C)C(C)=O)c1I (stereo partly drawn)
CN(C)S(=O)(=O)N1CCN(C(=O)N(c2ccccc2)c2ccccc2)CC1
CCOc1ccccc1NC(=O)C(CC(C)C)NC(=O)C1CCC(C)CC1 (stereo not drawn)
CCOC(=O)c1cccc(NC(=O)Nc2cc(OC)ccc2OC)c1
Cc1ccccc1C(=O)N1CCc2cc(-c3nc(NC(=O)Cc4ccc5c(c4)OCO5)sc3C)ccc21
CC(CCc1ccccc1)NC(=O)C1CCN(C(=O)c2sccc2-n2cccc2)CC1 (stereo not drawn)
CC(=O)Nc1ccc(S(=O)(=O)Nc2cc(C)c(-n3nc4ccccc4n3)cc2O)cc1
COc1ccc(OC)c(CCNC(=O)c2ccc(NC3=NC4CS(=O)(=O)CC4S3)cc2)c1 (stereo not drawn)
Cc1cc(N(C)C(=O)c2ccc3c(c2)S(=O)(=O)c2cc(Cl)ccc2C3=O)c(C(F)(F)F)o1
COc1ccc(C2/C=C\CN(S(=O)(=O)c3ccc(C)cc3)CC(=O)N2Cc2ccc(F)cc2)cc1 (stereo not drawn)
COc1ccc(-c2[nH]c(-c3ccc(F)cc3)nc2SCC(=O)NC2CCCC2)cc1
CN(C(=O)COC(=O)CCc1c[nH]c2ccccc12)c1ccccc1
Cc1ccc(C(C(=O)NC(C)(C)C)N(Cc2cccs2)C(=O)c2ccc3c(c2)OCCO3)cc1 (stereo not drawn)
CCOC(=O)C1CCCN(S(=O)(=O)NC[C@H]2O[C@@H](n3cnc4c(N)ncnc43)[C@H](O)[C@@H]2O)C1 (stereo partly drawn)
O=C(OCCNc1ncc(C(F)(F)F)cc1Cl)c1ccc(S(=O)(=O)N2CCOCC2)cc1
O=C(NCCn1cc(SCC(=O)N2CCOCC2)c2ccccc21)c1c(F)cccc1F
O=C(Nc1cccc(S(=O)(=O)N2CCOCC2)c1)C1CCN(S(=O)(=O)c2ccccc2)CC1
O=C(Nc1cccc(NC(=O)c2ccccc2Cl)c1)c1ccc(F)cc1
CC(C)c1nnc(NC(=O)CCC(=O)N2CCN(C3c4ccccc4-c4ccccc43)CC2)s1
COc1cccc(-c2csc(N3CCN(C(=S)Nc4cccc(C)c4)CC3)n2)c1
Cc1ccc2c(c1)C(=O)C(=O)N2CC(=O)Nc1ccc(N2CCOCC2)cc1
COc1ccccc1NC(=O)CN1CCN(CC(=O)Nc2ccc(C)c(F)c2)CC1
Cc1ccc2nc3c(c(C(=O)OCC(=O)N(C)C4CCS(=O)(=O)C4)c2c1)CCCC3 (stereo not drawn)
Cc1cccc(NC(=O)c2cc(-c3cc(C)cc(C)c3O)n[nH]2)c1
COc1ccc(N(CC(=O)NC2CCCC2)C(=O)Cn2nnc(-c3ccc(OC)c(OC)c3)n2)cc1
CN(Cc1ccc(OC(F)F)cc1)C(=O)c1ccccc1Sc1ccccc1C#N
CCNC(=O)c1c(NC(=O)c2cc(-c3cc(C)cc(C)c3O)n[nH]2)sc2c1CCCC2
Cc1cc(C)c(C)c(S(=O)(=O)N2CCN(CC(=O)NC(=O)NCc3ccccc3)CC2)c1C

Reference: PubChem BioAssay AID493194 (Broad Institute, 2011)
